Structures are written as SMILES. The panel holds about 83,000 compounds, 20% with a hit somewhere; the sample as a whole holds those more often.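 Interpretation: 100, growth as untreated; towards 0, rising growth inhibition; 0, no net growth; 0 to -100, cell death. Compounds scoring below 10 were considered active.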 Values without a mark were called inactive. The source made the active and inactive calls.

Some test systems named below: NCI-H23 lung; NCI-H226 lung; NCI-H322M lung; HOP-62 NSCLC; NCI-H460 lung; HOP-92 NSCLC; NCI-H522 lung; A549/ATCC NSCLC; 786-0 renal; COLO 205 colon; DU-145 prostate; K-562 leukemia; MALME-3M melanoma; MDA-MB-231 breast; RXF 393 renal; SF-268 CNS; SF-295 CNS; SF-539 CNS; UACC-257 melanoma; M14 melanoma.
Assay in all cases: NCI-60 one-dose screen, 48 h (100 = growth as untreated, 0 = no growth, -100 = all killed)
Holding throughout (settings): 10 µM unless noted

Turning to `COc1cc(NC(C)CCCN2C(=O)c3ccccc3C2=O)c2ncccc2c1OC` (stereo not given), the growth in the assay with NCI-H23 lung was 91.6%; in the assay with NCI-H226 lung, 98.2%; in the assay on NCI-H322M lung, 79.5%; in the assay with HOP-62 NSCLC it was 80.7%; in the assay with NCI-H460 lung, 103%; with HOP-92 NSCLC it was 45.4%. Besides, the growth was 70.8% in the assay on NCI-H522 lung; 100% with A549/ATCC NSCLC; 91.1% with 786-0 renal; 101% with COLO 205 colon; 104% in the assay on DU-145 prostate; 71.3% in the assay on K-562 leukemia. For the same compound, the growth with MALME-3M melanoma was 74.1%; in the assay with MDA-MB-231 breast, 90.2%; in the assay with RXF 393 renal, 95%; with SF-268 CNS it was 108%; with SF-295 CNS it was 81.1%; in the assay with SF-539 CNS, 98.6%. Besides, the growth was 99.4% in the assay with UACC-257 melanoma and 78.7% in the assay with M14 melanoma.

On to `Cl[C@@H]1CCO[C@H](c2cc3ccccc3c3ccccc23)C1`, for which the growth in the assay with NCI-H23 lung is 95.5%; in the assay on NCI-H226 lung, 89.8%; with NCI-H322M lung, 94.6%; in the assay with HOP-62 NSCLC, 98.8%; in the assay on NCI-H460 lung, 99%; in the assay on HOP-92 NSCLC, 89.1%. The growth is 82.6% in the assay on NCI-H522 lung; 93.6% in the assay on A549/ATCC NSCLC; 88.7% in the assay with 786-0 renal; 104% in the assay with COLO 205 colon; 102% in the assay with DU-145 prostate; 95.5% in the assay on K-562 leukemia. The growth is 106% in the assay with MALME-3M melanoma; 90.2% in the assay on MDA-MB-231 breast; 98.8% with RXF 393 renal; 97.9% in the assay with SF-268 CNS; 96.4% in the assay with SF-295 CNS; 95% with SF-539 CNS. In addition, the growth in the assay with UACC-257 melanoma was 93.4%; in the assay with M14 melanoma, 95.3%.

As for `COc1ccc2c(c1)OC(N)=C(C#N)C2c1ccc(F)c(F)c1` (stereo not given), the growth in the assay on NCI-H23 lung is 48.2%; with NCI-H226 lung it was 69.2%; in the assay with NCI-H322M lung it was 51.4%; with HOP-62 NSCLC, 44.9%; with NCI-H460 lung, 14.4%; with HOP-92 NSCLC, 76.3%. The growth was -12.6% (active) in the assay on NCI-H522 lung; 37.1% in the assay on A549/ATCC NSCLC; 41.4% in the assay on 786-0 renal; 10.3% with COLO 205 colon; 30.4% in the assay with DU-145 prostate; 9.04% (active) in the assay on K-562 leukemia. Also, the growth in the assay with MALME-3M melanoma was 78.4%; with MDA-MB-231 breast, 44.5%; in the assay on RXF 393 renal, -9.6% (active); in the assay on SF-268 CNS, 56.7%; with SF-295 CNS it was 23.1%; in the assay with SF-539 CNS it was 14.6%. In addition, the growth was 73% in the assay on UACC-257 melanoma and 18.8% with M14 melanoma.

Consider `COc1ccccc1N1CCN(CCCOc2ccc(OCCCN3CCN(c4ccccc4OC)CC3)c(C(=O)c3cc(OC)c(OC)c(OC)c3)c2)CC1`, for which the growth in the assay with NCI-H23 lung was 95.4%; in the assay with NCI-H226 lung, 111%; with NCI-H322M lung, 96.5%; in the assay on HOP-62 NSCLC, 113%; in the assay with NCI-H460 lung it was 115%; in the assay on HOP-92 NSCLC, 94.2%. The growth is 106% with NCI-H522 lung; 109% in the assay on A549/ATCC NSCLC; 105% in the assay with 786-0 renal; 99.5% in the assay with COLO 205 colon; 105% in the assay with DU-145 prostate; 67.6% in the assay on K-562 leukemia. Also, the growth in the assay with MALME-3M melanoma was 113%; with MDA-MB-231 breast it was 113%; in the assay on RXF 393 renal, 126%; with SF-268 CNS, 110%; in the assay with SF-295 CNS, 109%; with SF-539 CNS it was 107%. The growth in the assay on UACC-257 melanoma is 107%; in the assay on M14 melanoma, 108%.

Regarding `O=C1c2ccccc2OC=C(c2ccccc2)N1CCCCNc1ccc(F)cc1`, the growth was 90.1% in the assay on NCI-H23 lung; 87.5% in the assay on NCI-H226 lung; 90.3% in the assay with NCI-H322M lung; 85.1% in the assay on HOP-62 NSCLC; 97.9% in the assay with NCI-H460 lung; 21.8% with HOP-92 NSCLC. Moreover, the growth is 69.5% in the assay on NCI-H522 lung; 68.9% in the assay with A549/ATCC NSCLC; 68.2% in the assay on 786-0 renal; 67.6% in the assay on COLO 205 colon; 98.9% in the assay with DU-145 prostate; 68.1% in the assay on K-562 leukemia. Further, the growth with MALME-3M melanoma is 82.3%; in the assay on MDA-MB-231 breast it was 74.9%; in the assay on RXF 393 renal it was 97.9%; in the assay with SF-268 CNS it was 78.3%; with SF-295 CNS, 86%; in the assay with SF-539 CNS, 100%. The growth was 83.6% in the assay with UACC-257 melanoma and 76.7% with M14 melanoma.

Consider `COc1ccc(Cl)cc1NC(=O)c1cc2c([nH]1)-c1nc(N)sc1CCC2`, for which the growth was 86.4% in the assay on NCI-H23 lung; 95.6% with NCI-H226 lung; 87.1% in the assay with NCI-H322M lung; 102% in the assay on HOP-62 NSCLC; 109% in the assay with NCI-H460 lung; 132% in the assay on HOP-92 NSCLC. The growth with NCI-H522 lung was 64.3%; in the assay with A549/ATCC NSCLC it was 69.6%; in the assay on 786-0 renal it was 99.7%; in the assay on COLO 205 colon, 121%; in the assay with DU-145 prostate, 101%; with K-562 leukemia, 74.7%. Besides, the growth with MALME-3M melanoma is 101%; in the assay on MDA-MB-231 breast it was 105%; with RXF 393 renal it was 114%; in the assay with SF-268 CNS, 98.2%; in the assay with SF-295 CNS, 106%; with SF-539 CNS it was 99.4%. For the same compound, the growth with UACC-257 melanoma is 91%; in the assay with M14 melanoma, 97.6%.

Consider `Cc1ccccc1C[P+](c1ccccc1)(c1ccccc1)c1ccccc1`, for which the growth is 11.6% with NCI-H23 lung; 32.9% in the assay with NCI-H226 lung; 57.7% in the assay on NCI-H322M lung; 32.4% with HOP-62 NSCLC; 21% with NCI-H460 lung; -7.58% (active) in the assay with HOP-92 NSCLC. The growth in the assay with NCI-H522 lung was 0.342% (active); with A549/ATCC NSCLC, 29.9%; in the assay on 786-0 renal, 40.7%; with COLO 205 colon it was 9.84% (active); in the assay on DU-145 prostate, 32.4%; with K-562 leukemia it was 22.4%. Further, the growth in the assay on MALME-3M melanoma is 5.05% (active); in the assay on MDA-MB-231 breast, 46.3%; in the assay with RXF 393 renal it was 50.4%; in the assay with SF-268 CNS, 16.7%; with SF-295 CNS it was 25.2%; with SF-539 CNS, 33.6%. In addition, the growth with UACC-257 melanoma was -1.88% (active); in the assay with M14 melanoma it was 29.2%.

On to `[2H]c1nc(Nc2ncc(F)c(-c3cc(F)c4nc(C)n(C(C)C)c4c3)n2)c([2H])c([2H])c1CN1CCN(CC)CC1`, for which the growth in the assay with NCI-H23 lung is 48.7%; in the assay on NCI-H226 lung, 41.5%; in the assay on NCI-H322M lung, 41.1%; in the assay with HOP-62 NSCLC, 51.2%; with NCI-H460 lung it was 43.9%; in the assay on HOP-92 NSCLC it was 59.1%. Also, the growth in the assay on NCI-H522 lung is 66.1%; in the assay with A549/ATCC NSCLC, 36.2%; in the assay with 786-0 renal, 52.8%; in the assay on COLO 205 colon it was 15.6%; in the assay with DU-145 prostate it was 59%; in the assay with K-562 leukemia, -15.9% (active). Further, the growth in the assay on MALME-3M melanoma is 85.9%; in the assay on MDA-MB-231 breast, 55.5%; in the assay on RXF 393 renal it was -8% (active); in the assay with SF-268 CNS it was 54%; with SF-295 CNS it was 59.2%; in the assay on SF-539 CNS, 67.2%. Moreover, the growth is 72.3% in the assay with UACC-257 melanoma and 46.3% in the assay with M14 melanoma.

The values are drawn from PubChem BioAssay (NCI).
